# High-throughput results: PubChem BioAssay, National Center for Advancing Translational Sciences (NCATS)
# Rows were chosen to be rich in hits. Some 3.3% of all compounds tested hit in one or more screens of this group.
# LmPK inhibitor: inhibitors of Leishmania mexicana pyruvate kinase. Q27686. purified LmPK, Kinase-Glo ATP luminescence, 1 h. Potency, µM (series often up to 57.5 µM), for the others: top-dose activity change, negative = inhibition, hits mostly inhibitors. 290,000 tested, 0.37% active
#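 In 50 mM imidazole pH 7.2 with 7 mM MgCl2, LmPK (0.1 nM) turned over PEP (0.5 mM) and ADP (0.1 mM) for 1 h at room temperature. Luciferase read-out of ATP.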
# Tb PYK inh: inhibitors of Trypanosoma brucei pyruvate kinase; Q57TT1; TbPYK enzyme, Kinase-Glo Plus ATP luminescence, 45 min; Potency, µM (titrated, usually from 76.8 µM), without a hit: at the highest dose activity, negative = inhibition, actives largely listed as inhibitors; 410,000 tested, 0.12% active; AID 624173; also: nearly all actives have a fitted effect of over 50% in size
#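 Activity of T. brucei pyruvate kinase was followed by Kinase-Glo Plus luminescence after the enzyme reacted 45 min at room temperature with 130 uM ADP (final) and substrate. Test compounds were added before ADP at multiple concentrations.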
# RE007 growth inh: less growth of the S. pombe RE007 Vpr strain; S. pombe RE007 Vpr strain, BacTiter-Glo ATP luminescence, 24 h; Potency, µM (series often up to 92.2 µM), without a hit: at the highest dose activity change, negative = less growth, actives largely listed as inhibitors; 360,000 tested, 0.21% active; active = well fitted falling curve with a large enough effect; inconclusive = small, poorly fitted or top-dose-only effect; inactive = no such curve, though single readings can be large or run the other way; also: nearly all actives have a fitted effect of over 50% in size
#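 Fission yeast RE007 carrying one integrated HIV-1 vpr copy, seeded at OD 0.01 in PMG+AL medium with 23 nL pinned compound. Grown 24 h at 30 degrees; viability read by BacTiter-Glo luminescence after 5 min.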
# Sm TGR inh: S. mansoni TGR enzyme inhibition; Q962Y6; purified TGR, DTNB reduction, TNB absorbance 405 nm; 360,000 tested, 3% active; Potency, µM (series often up to 114 µM), for the others: at the highest dose activity change, negative = inhibition, actives largely listed as inhibitors; also: nearly all actives have a fitted effect of over 60% in size
#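 Kinetic colorimetric format: TGR-catalysed, NADPH-driven DTNB reduction monitored via TNB absorbance. Enzyme dispensed at 20 nM; compound exposure 15 min at room temperature before reaction start.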
# Giardia FBPA inh: Giardia lamblia aldolase inhibition. A8B2U2. purified Giardia FBPA. Potency, µM (titrated, usually from 59.6 µM), inactives show at the highest dose activity, negative = inhibition, usual class: inhibitors. 290,000 tested, 0.71% active. AID 2451; also: nearly all actives have a fitted effect of over 55% in size
# Target sequence (A8B2U2 whole entry, looked up): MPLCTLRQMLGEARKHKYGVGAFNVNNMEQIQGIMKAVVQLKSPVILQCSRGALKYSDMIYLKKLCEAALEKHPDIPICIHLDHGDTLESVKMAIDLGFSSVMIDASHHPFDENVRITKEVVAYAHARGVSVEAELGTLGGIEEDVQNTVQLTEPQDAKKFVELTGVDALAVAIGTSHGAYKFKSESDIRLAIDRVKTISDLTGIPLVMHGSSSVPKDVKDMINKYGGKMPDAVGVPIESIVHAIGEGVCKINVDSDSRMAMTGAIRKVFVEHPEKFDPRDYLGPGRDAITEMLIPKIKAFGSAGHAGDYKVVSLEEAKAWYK
#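 Giardia FBPA (40 nM reagent) was preincubated 10 min at RT with compound (up to 57.5 uM final), then substrate plus GAPDH/TPI/NAD/arsenate coupling system with diaphorase/resazurin was added; resorufin fluorescence (525/598 nm) was read after 20 min.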
# Numbers without * were called inactive; ? = inconclusive; . = not tested or not shown; [ ] = dose if it differs, or a comment. Unless noted, calls follow the shape of the dose curve; as a rule, active = well fitted curve in the direction sought with a large enough effect; inconclusive = small, poorly fitted or top-dose-only effect, or another doubt; inactive = no such curve, though single readings can be large; an effect the other way counts as inactive or inconclusive. % is scaled to controls: 0 for no effect and ±100 for the full control effect; potency is read from the fitted curve at half-maximal effect.
SMILES,LmPK inhibitor,Tb PYK inh,RE007 growth inh,Sm TGR inh,Giardia FBPA inh
O=C1C(Nc2ccccc2)=C/C(=N/S(=O)(=O)c2cccs2)c2ccccc21,-19%,-21%,?,?,?
CCc1ccccc1Nc1nc2ccccc2n1CC,2%,1%,-21%,1%,2%
CCOc1cc(/C=C2/N=C(C)C(C(=O)OC)=C2O)ccc1O,6%,-7%,-6%,-26%,-13%
O=C(NCC(c1ccco1)S(=O)(=O)c1ccc(Cl)cc1)c1ccc(C(F)(F)F)cc1 (stereo unspecified),.,-1%,.,0.89µM*,.
C=CCNc1nc2c(c(=O)n(C)c(=O)n2C)n1CCCCCC,3%,11%,1%,-8%,-8%
O=C(O)C1(C(=O)O)CCC1.[NH2-].[NH2-].[Pt+2],.,.,.,.,14µM*
CCOC(=O)C1CCN(Cc2cc(C(C)(C)C)c(O)c(C(C)(C)C)c2)CC1,2%,1%,-3%,11µM*,-22%
COc1ccc(N2C(=O)CC(NCCNc3ccc([N+](=O)[O-])cn3)C2=O)cc1 (stereo unspecified),2%,-1%,-4%,14µM*,-7%
CCC(=O)N1CCN(c2nc(CC)nc3sc4c(c23)CCCC4)CC1,3%,-2%,0%,3%,14%
CCOC(=O)c1ccc(N/C=C/C(=O)c2ccc(OC)c(OC)c2)cc1,1%,4%,-13%,6%,1%
CCOC(=O)C1=C(C)NC(=O)NC1c1ccc([N+](=O)[O-])o1 (stereo unspecified),-9%,-1%,9%,40µM*,-5%
O=C(NCCSCc1ccc(Cl)cc1Cl)c1ccc(CN2CCOCC2)cc1,8%,-3%,-10%,1%,10%
Cc1cc(NC(=S)Nc2ccc(C)c(Cl)c2)n[nH]1,-3%,-11%,-16%,7.1µM*,?
O=C1NC(=Nc2ccc(O)cc2)S/C1=C\C=C\c1ccco1,5%,2%,3%,14µM*,-8%
COCCn1c(N)c(N(Cc2ccccc2)C(=O)Cc2ccccc2F)c(=O)[nH]c1=O,-2%,7%,-2%,0%,2%
Cc1ccc(C)c(SCC(=O)NC2CCS(=O)(=O)C2)c1 (stereo unspecified),.,-4%,-13%,-7%,.
CCOc1ccc(C)cc1S(=O)(=O)n1ccnc1,8%,0%,-2%,11%,-17%
Cc1ccc(C(C(=O)NC2CCCC2)N(Cc2cccnc2)C(=O)c2snc(C(N)=O)c2N)o1 (stereo unspecified),-1%,3%,-11%,45µM*,-4%
NCC(=O)NCC(=O)NC[C@H]1O[C@@H](n2ccc(=O)[nH]c2=O)[C@H](O)[C@@H]1O,.,2%,4%,.,.
Oc1ccc(/C=N/Nc2ccnc3cc(Cl)ccc23)cc1O,6%,2%,5%,-2%,-8%
Cc1ccc(NC(=O)CN2C(=O)N/C(=C/c3ccc(C)o3)C2=O)cc1,7%,?,14%,35µM*,?
CCn1c(=O)cc(OCC(=O)N(C)c2ccc(OC)cc2)c2ccccc21,.,1%,.,-3%,.
CN1C(=O)CC(Sc2ccccc2C(=O)O)C1=O (stereo unspecified),-4%,-1%,-26%,?,3%
CCOc1ccc(N2C(=O)/C(=C\c3cccs3)C(=O)NC2=S)cc1,-4%,?,-6%,8.9µM*,7%
N#Cc1c(N2CCOCC2)nc(-c2ccco2)c2c1CCCC2,2%,-21%,-12%,2.8µM*,4%
SMILES,LmPK inhibitor,Tb PYK inh,RE007 growth inh,Sm TGR inh,Giardia FBPA inh
CCOc1c(Cl)cc(CNCc2ccccn2)cc1OC,1%,1%,-5%,3%,-9%
O=C(NC1CCCC1)C(c1ccc(F)cc1)N(Cc1ccc(Cl)cc1)C(=O)CCl (stereo unspecified),1%,-4%,-16%,2.8µM*,-2%
CCc1ccc(S(=O)(=O)c2nnn3c2nc(N2CCCC2)c2sccc23)cc1,.,6%,.,3%,.
COc1ccc(CCNC(=O)c2cc(-c3ccco3)nc3ccccc23)cc1,.,?,-16%,.,.
COc1cc(/C=N/Nc2ccccc2C(F)(F)F)ccc1O,0%,-15%,7%,40µM*,-9%
CC(=O)OCCN(C)c1cc(SC(C)C)c2nonc2c1[N+](=O)[O-],-8%,-14%,1%,0.71µM*,-27%
COc1ccccc1CNC(=O)CCS(=O)(=O)c1cccc2nonc12,2%,0%,-7%,45µM*,-6%
Cc1ccc(CNC(=O)c2cn(C3CCCCC3)c(=O)c3c2c2ccccc2n3C)o1,2%,-15%,-5%,10µM*,-17%
O=[N+]([O-])c1ccc(/C=C/C2=NN(c3ccccc3)C(c3ccco3)C2)o1 (stereo unspecified),-3%,-19%,-19%,40µM*,-5%
COC(=O)c1oc2ccccc2c1-n1cccc1,7%,13%,-7%,5%,3%
CCOc1cc(C(=O)Nc2ccncc2)cc(OCC)c1OCC,0%,-8%,10%,9%,-11%
COC(=O)c1c(C)oc(C)c1S(=O)(=O)N(Cc1ccccc1)C(C)C,5%,-3%,1%,32µM*,2%
CCOC(=O)c1cc(-c2ccc(OC)cc2)n(CCC(=O)NC2CCN(Cc3ccccc3)CC2)c1C,-1%,0%,4%,-12%,3%
Clc1ccc(C2=CC(c3ccco3)n3ncnc3N2)cc1 (stereo unspecified),-1%,-6%,-22%,50µM*,-2%
COCC(C)n1c(C)cc(C(=O)CSc2nnc(-c3ccco3)o2)c1C (stereo unspecified),.,-3%,-17%,.,.
O=C(NCc1ccco1)c1cc(-c2ccccc2)nc2ccccc12,3%,-4%,-1%,31%,1%
Nc1cccnc1Sc1ccc(Cl)cc1,0%,.,-27%[3.69 µM],-16%,-10%
COc1cccc(C2CC(=O)N3CN(C4CCCCC4)CSC3=C2C#N)c1 (stereo unspecified),.,?,.,2.5µM*,.
COc1ccc2cc(-c3ccccc3)ncc2c1,-18%,-15%,-10%,0%,-6%
COc1ccc(CN(CC(=O)NCc2ccccc2)C(=O)CCC(=O)Nc2nccs2)cc1,0%,3%,1%,11%,13%
O=C(/C=C/c1ccc(-c2ccccc2[N+](=O)[O-])o1)c1ccccc1,0%,-5%,-4%,?,?
O=C(CCl)N1CCN(S(=O)(=O)c2ccc3c(c2)CCC3)CC1,.,1%,9%,5µM*,.
COc1ccc2ccc(O)c(CN(C)CC(=O)Nc3ccccc3C(F)(F)F)c2c1,2%,-16%,-12%,1.8µM*,-11%
Oc1c(CN2CCOCC2)cc(COCc2ccccc2)c2cccnc12,0%,-23%,-16%,45µM*,-30%
O=S(=O)(c1ccc(Cl)cc1)c1nc(-c2cccc(Br)c2)oc1NCc1ccccc1,.,-4%,.,7%,.
